Measured values reported in PubChem BioAssay (Tox21).
Where “and” joins values, the source holds several entries; their conditions need not be identical. Equal values may be shown once. Inconclusive results are not listed. A call without a number means that no potency is given here. Calls of active or inactive are those of the source. Unless noted, calls come from the whole dose curve; as a rule, active = well fitted curve in the direction sought with a large enough effect in the repeat runs; inconclusive = weak or mixed curves; inactive = no such curve, though single readings can be large; an effect the other way counts as inactive or inconclusive.

Key:
[1] = qHTS assay for small molecule agonists of the p53 signaling pathway (AID 651631; calls by dose curve; note: nearly all actives have a fitted effect of over 15% in size)
In short: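 Agonist mode screen using a stably integrated beta-lactamase gene under p53 response elements in HCT-116 cells. Compound exposure lasts 16 h at 37 °C; fluorescence intensity is measured following 2 h FRET substrate loading.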

[2] = qHTS assay for small molecules that induce genotoxicity in human embryonic kidney cells expressing luciferase-tagged ATAD5 - cell viability (AID 651634; calls by dose curve; note: nearly all actives have a fitted effect of over 25% in size; note: potency is the fitted concentration of half-maximal effect)
In short: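 Viability read: CellTiter-Fluor fluorescence, 30 min at 37C. Cells: HEK293T, luciferase-tagged ATAD5. Exposure: 15.5 hr, 37C, 5% CO2, compound or DMSO vehicle.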

[3] = qHTS assay for small molecule disruptors of the mitochondrial membrane potential (AID 720635); note: potency is the fitted concentration of half-maximal effect
In short: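 Mitochondrial membrane potential tracked with Mito-MPS dye, red aggregates (ex 540/em 590 nm) against green monomers (ex 490/em 535 nm). Compound treatment 1 hr at 37C, dye 30 min in HepG2.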

[4] = qHTS assay to test for compound auto fluorescence at 590 nm (red) in HepG2 cells (AID 720674)
In short: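 1 hr compound incubation on HepG2 cells, 37 C, 5% CO2; plate read ex 540 nm / em 590 nm; intensities reported as Rose Bengal sodium equivalents.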

[5] = qHTS assay to test for compound auto fluorescence at 535 nm (green) in HepG2 cells (AID 720675)
[6] = qHTS assay to test for compound auto fluorescence at 460 nm (blue) in HEK293 cells (AID 720678)
In short: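 HEK293 cells (2,000/well, medium with 10% dialyzed FBS) attached 4-5 hr, then exposed to compound overnight at 37C, 5% CO2. Blue fluorescence read at 405/460 nm, with triamterene as reference fluorophore.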

[7] = qHTS assay to test for compound auto fluorescence at 590 nm (red) in HEK293 cells (AID 720679)
In short: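 HEK293 cells (2,000/well, 10% dialyzed FBS) attached 4-5 hr, then dosed with compound or DMSO and incubated overnight at 37C, 5% CO2. Red fluorescence read at 540/590 nm, Rose Bengal sodium as reference fluorophore.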

[8] = qHTS assay to test for compound auto fluorescence at 535 nm (green) in HEK293 cells (AID 720680)
[9] = qHTS assay to test for compound auto fluorescence at 460 nm (blue) in HEK293 cell free culture (AID 720681)
In short: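 Blue fluorescence (Ex 405/Em 460 nm, triamterene-equivalent) was read immediately after pin transfer of compound or DMSO into medium (DMEM, 10% FBS) without cells.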

[10] = qHTS assay to test for compound auto fluorescence at 535 nm (green) in HEK293 cell free culture (AID 720682)
In short: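 No cells present: wells hold DMEM supplemented with 10% FBS, into which compound or vehicle is pinned. Green emission is then recorded (485 nm excitation, 535 nm emission) and scaled to fluorescein.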

[11] = qHTS assay to test for compound auto fluorescence at 590 nm (red) in HEK293 cell free culture (AID 720683)
In short: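 Red-channel autofluorescence of compounds in culture medium (DMEM, 10% FBS), no cells, measured at 540/590 nm. Rose Bengal sodium is the reference fluorophore for equivalence.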

[12] = qHTS assay to test for compound auto fluorescence at 590 nm (red) in HepG2 cell free culture (AID 720684)
In short: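 Steps: dispense MEM/10% FBS medium, no cells; pin compound or DMSO vehicle; read red channel, Ex/Em 540/590 nm. Output given as Rose Bengal sodium equivalents.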

[13] = qHTS assay to test for compound auto fluorescence at 460 nm (blue) in HepG2 cell free culture (AID 720685)
In short: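 Compound (23 nL) or DMSO pinned into cell-free MEM with 10% FBS; blue fluorescence read at 405/460 nm excitation/emission, expressed as auto-fluorescence equivalency to triamterene.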

[14] = qHTS assay to test for compound auto fluorescence at 535 nm (green) in HepG2 cell free culture (AID 720686)
[15] = qHTS assay to test for compound auto fluorescence at 460 nm (blue) in HepG2 cells (AID 720687)
In short: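 Blue-channel autofluorescence (Ex/Em 405/460 nm, triamterene-equivalent) was measured after 1 hr compound exposure at 37 C, 5% CO2. Cells were HepG2, plated overnight at 37 C in MEM plus 10% FBS.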

[16] = biological target: Glucocorticoid receptor (Homo sapiens) (UniProt P04150); assay: qHTS assay to identify small molecule agonists of the glucocorticoid receptor (GR) signaling pathway (AID 720691; active = well fitted activation curve with a large enough effect in the signal ratio in the repeat runs, not every such curve was filed as active; the % refers to the signal ratio; note: potency is the fitted concentration of half-maximal effect); settings: GR-bla HeLa, beta-lactamase reporter ratio, 18 h; activation: at 62.4 µM (top of the series)
Glucocorticoid receptor (Homo sapiens), sequence (P04150 whole entry, looked up): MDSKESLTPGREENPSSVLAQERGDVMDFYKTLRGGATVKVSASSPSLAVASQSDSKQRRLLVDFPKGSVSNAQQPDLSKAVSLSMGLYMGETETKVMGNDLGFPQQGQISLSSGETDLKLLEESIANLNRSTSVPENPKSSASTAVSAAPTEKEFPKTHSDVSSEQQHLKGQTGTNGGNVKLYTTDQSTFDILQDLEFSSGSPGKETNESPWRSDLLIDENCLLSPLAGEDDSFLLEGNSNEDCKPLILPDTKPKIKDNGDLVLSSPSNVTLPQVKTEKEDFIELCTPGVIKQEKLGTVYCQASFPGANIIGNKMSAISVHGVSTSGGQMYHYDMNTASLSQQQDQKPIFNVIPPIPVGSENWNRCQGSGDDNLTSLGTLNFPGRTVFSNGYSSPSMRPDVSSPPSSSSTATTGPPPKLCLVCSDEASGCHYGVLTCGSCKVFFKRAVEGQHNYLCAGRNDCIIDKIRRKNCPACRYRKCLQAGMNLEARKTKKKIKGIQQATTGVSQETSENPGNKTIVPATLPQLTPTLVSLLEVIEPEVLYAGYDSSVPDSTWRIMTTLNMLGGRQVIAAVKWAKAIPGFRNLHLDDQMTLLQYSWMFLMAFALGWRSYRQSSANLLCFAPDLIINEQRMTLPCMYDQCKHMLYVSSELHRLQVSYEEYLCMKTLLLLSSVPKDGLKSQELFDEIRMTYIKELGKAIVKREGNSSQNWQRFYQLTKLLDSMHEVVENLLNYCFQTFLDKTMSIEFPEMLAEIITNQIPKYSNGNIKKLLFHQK
In short: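 qHTS in GR-bla HeLa cells: 4 h settling at 37 C/5% CO2, 18 h compound incubation at 37 C, 2 h LiveBLAzer B/G FRET substrate at room temperature, fluorescence intensity measured.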

[17] = biological target: Glucocorticoid receptor (Homo sapiens) (UniProt P04150); assay: qHTS assay to identify small molecule antagonists of the glucocorticoid receptor (GR) signaling pathway (AID 720692; active = well fitted inhibition curve with a large enough effect in the signal ratio in the repeat runs, not every such curve was filed as active; the % refers to the signal ratio)
In short: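 Inhibition of glucocorticoid signalling is measured in HeLa cells with a GRE-controlled beta-lactamase reporter; cells are co-treated with compound and 5 nM dexamethasone (final) for 18 h before FRET substrate readout.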

[18] = qHTS assay for small molecule agonists of the p53 signaling pathway - cell viability (AID 651633; calls by dose curve; note: nearly all actives have a fitted effect of over 30% in size; note: potency is the fitted concentration of half-maximal effect)
In short: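 Viability counter-read: CellTiter-Glo luminescence (30 min, room temperature) in the same p53RE-bla plates. These plates had been exposed to compounds for 16 h at 37 C.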

[19] = qHTS assay for small molecule disruptors of the mitochondrial membrane potential - cell viability (AID 720634; calls by dose curve; note: nearly all actives have a fitted effect of over 20% in size; note: potency is the fitted concentration of half-maximal effect)
In short: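 HepG2, 1 hr compound, 37 C. ATP luminescence via CellTiter-Glo, 30 min RT, same well as m-MPI.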

[20] = qHTS assay for small molecules that induce genotoxicity in human embryonic kidney cells expressing luciferase-tagged ATAD5 (AID 651632); note: nearly all actives have a fitted effect of over 15% in size; note: potency is the fitted concentration of half-maximal effect
In short: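 Luminescent reporter readout, HEK293T ATAD5-luc line: 16 hr drug exposure (37C, 5% CO2) followed by Amplite, 30 min RT.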

| SMILES | Potency [1] | Potency [2] | Potency [3] | Potency [4] | Potency [5] | Potency [6] | Potency [7] | Potency [8] | Potency [9] | Potency [10] | Potency [11] | Potency [12] | outcome [13] | Potency [14] | outcome [15] | Potency [16] | Potency [17] | Potency [18] | Potency [19] | Potency [20] |
| --- | --- | --- | --- | --- | --- | --- | --- | --- | --- | --- | --- | --- | --- | --- | --- | --- | --- | --- | --- | --- |
| CCCC(=O)Nc1ncnc2c1ncn2[C@@H]1O[C@@H]2COP(=O)(O)O[C@H]2[C@H]1OC(=O)CCC | inactive | inactive | inactive | inactive | inactive | inactive | inactive | inactive | inactive | inactive | inactive | inactive | inactive | inactive | inactive | inactive | inactive | – | – | – |
| CC(NNC(=O)c1ccccc1)c1ccccc1 (stereo unspecified) | inactive | inactive | – | inactive | – | inactive | inactive | inactive | inactive | inactive | inactive | inactive | – | inactive | inactive | – | – | inactive | inactive | – |
| COc1cc([C@@H]2c3cc4c(cc3C(O[C@@H]3O[C@@H]5CO[C@@H](C)O[C@H]5[C@H](O)[C@H]3O)C3COC(=O)[C@@H]32)OCO4)cc(OC)c1OP(=O)(O)O (stereo partly specified) | – | inactive | inactive | inactive | inactive | inactive | inactive | inactive | inactive | inactive | inactive | inactive | inactive | inactive | inactive | – | – | inactive | inactive | 2.66 µM (active) and 6.68 µM (active) |
| CC(=O)N[C@@H](CC(=O)N[C@@H](CCC(=O)O)C(=O)O)C(=O)O | – | inactive | inactive | inactive | inactive | inactive | inactive | inactive | inactive | inactive | inactive | inactive | inactive | inactive | inactive | – | – | inactive | inactive | inactive |
| CC(=O)Nc1ccc(OC(=O)c2ccccc2O)cc1 | – | inactive | 26.6 µM (active) | inactive | inactive | inactive | inactive | inactive | inactive | inactive | inactive | inactive | inactive | inactive | inactive | – | – | inactive | inactive | inactive |
| CCN(CC)c1ccc(C(=C2C=CC(=[N+](CC)CC)C=C2)c2ccccc2)cc1 | – | 7.5 µM (active) | 0.266 µM (active) | inactive | inactive | inactive | inactive | inactive | inactive | inactive | inactive | inactive | inactive | inactive | inactive | – | – | 1.68 µM (active) | inactive | 2.37 µM (active) |
| O=C(O)[C@H]1/C(=C/CO)O[C@@H]2CC(=O)N21 | – | inactive | inactive | inactive | inactive | inactive | inactive | inactive | inactive | inactive | inactive | inactive | inactive | inactive | inactive | – | – | inactive | inactive | inactive |
| C[C@]12C=CC(=O)N[C@@H]1CC[C@@H]1[C@@H]2CC[C@]2(C)[C@@H](C(=O)Nc3cc(C(F)(F)F)ccc3C(F)(F)F)CC[C@@H]12 | – | inactive | 0.944 µM (active) | inactive | inactive | inactive | inactive | inactive | inactive | inactive | inactive | inactive | inactive | inactive | inactive | 26.8 µM (active) | – | inactive | inactive | inactive |
| O=C(COc1ccc(Cl)cc1)OCCNC12CC3CC(CC(C3)C1)C2 | – | inactive | inactive | inactive | inactive | inactive | inactive | inactive | inactive | inactive | inactive | inactive | inactive | inactive | inactive | – | – | inactive | inactive | inactive |
| CN(CCO)CC(O)Cn1cnc2c1c(=O)n(C)c(=O)n2C (stereo unspecified) (tested in a mixture with another compound) | – | inactive | inactive | inactive | inactive | inactive | inactive | inactive | inactive | inactive | inactive | inactive | inactive | inactive | inactive | – | – | inactive | inactive | inactive |
| CNCC(O)c1ccc(OC(=O)C(C)(C)C)c(OC(=O)C(C)(C)C)c1 (stereo unspecified) | inactive | inactive | – | inactive | inactive | inactive | inactive | inactive | inactive | inactive | inactive | inactive | – | inactive | inactive | inactive | inactive | inactive | inactive | – |
| CCC(C)C(C(=O)OCC[N+](C)(CC)CC)c1ccccc1 (stereo unspecified) | inactive | inactive | inactive | inactive | inactive | inactive | inactive | inactive | inactive | inactive | inactive | inactive | inactive | inactive | inactive | inactive | inactive | inactive | – | – |
| CSc1nc2cc(Oc3cccc(Cl)c3Cl)c(Cl)cc2[nH]1 | – | 29.8 µM (active) | 1.68 µM (active) | inactive | inactive | inactive | inactive | inactive | inactive | inactive | inactive | inactive | inactive | inactive | inactive | – | – | 10.6 µM (active) | 2.11 µM (active) | inactive |
| Nc1ncnc(Nc2ccc(Cl)cc2)n1 | inactive | inactive | – | inactive | inactive | inactive | inactive | inactive | inactive | inactive | inactive | inactive | inactive | inactive | inactive | – | inactive | inactive | – | – |
